# HIV TAR-Tat: TAR RNA-Tat peptide displacers, HIV-1, primary screen, biochemical, FRET, FAM/TAMRA-labeled Tat; HIV-1 TAR RNA, Tat peptide displacement FRET; hits give high values; z-score (test concentration not listed); 100,000 compounds, 0.6% hits; AID 1259389, 2018; active = z-score of 3 or more in at least 2 runs
# CDC25B-CDK2 inh: primary biochemical HTRF screen for blockers of M-phase inducer phosphatase 2 binding to CDK2/cyclin A. 94,000 compounds, 0.72% hits. AID 1259370, 2018. P30305+P24941. HTRF CDC25B-CDK2/CyclinA binding, anti-His/anti-Flag; hits give high values. z-score (concentration not given with the values); in the data active = z-score above about 3.2
# An asterisk follows results filed as active; · = no result shown. Compounds with a hit are over-represented: about 0.86% of the library has one in this group of screens.
SMILES,HIV TAR-Tat,CDC25B-CDK2 inh
O=C1Nc2c(C(=O)O)cccc2C1=O,21*,1.4
O=C(CSc1ncnc2c1sc1cccc(F)c12)NCc1ccco1,0.27,·
O=C(O)CNc1cc(N2CCC(c3ccccc3)CC2)c2noc3c2c1C(=O)c1ccccc1-3,-6,5.1*
COc1ccccc1OCc1nnc2sc(-c3ccccc3)nn12,1.9,0.76
COCCCNc1ncnc2onc(-c3ccc(C)cc3)c12,1.2,·
C[C@@H]1O[C@@H](O[C@H]2[C@H](Oc3cc(O)c4c(=O)cc(-c5ccc(O)cc5)oc4c3)O[C@H](CO)[C@@H](O)[C@@H]2O)[C@H](O)[C@H](O)[C@H]1O,1.1,·
COC(=O)c1cccc2c(O)c(-c3ccncc3)[nH]c12,0.52,2.3
Cc1cc(C)cc(NC(=O)NCc2c(-n3cccc3)sc3c2CCCC3)c1,0.31,-0.2
CCOC(=O)c1nn(-c2ccc(Cl)cc2)c(=O)c2c(N)scc12,-3,18*
CC(=O)N1N=C(c2cc(C3CC3)nc3ccccc23)OC1c1ccc2c(c1)OCO2 (stereo not drawn),4.4*,·
CCN1/C(=C/C2=CC(=O)CC(C)(C)C2)Sc2ccccc21,-15,-2.1
COc1cc(C2CC(=O)N3CN(c4ccc(Cl)cc4)CSC3=C2C#N)ccc1O (stereo not drawn),25*,4.2*
CCn1c(SCC(=O)Nc2nnc(C)s2)nnc1-c1cc2ccccc2o1,5.1*,·
COc1cscc1C(=O)Nc1cc(C(F)(F)F)cc(C(F)(F)F)c1,·,-0.73
Cc1csc2nc(COc3ccccc3)cc(=O)n12,-0.35,-1.2
Cc1noc(C)c1S(=O)(=O)N1CCCC1c1ccccc1Cl (stereo not drawn),-0.19,-1.5
C=CC[n+]1ccc(/C=C2\Sc3ccccc3N2C)cc1,1.6,-3.4
CCN1CCN(C(=O)C2CCN(S(=O)(=O)c3c(C)noc3/C=C/c3ccco3)CC2)CC1,0.42,-1.4
COc1ccc(/C=C/c2nc(=O)cc(-c3ccccc3)o2)cc1,·,-2.2
O=C(c1cc(O)c(O)c(O)c1)c1ccc(O)c(O)c1O,33*,·
Cc1ccc(C(=O)CSc2nc3c(cc2C#N)CCC3)cc1,-0.97,-0.81
O=C(COCc1cc(-c2ccc3c(c2)OCO3)on1)N1CCc2ccccc21,-0.96,·
Cc1c2c(=O)n(-c3nc4ccccc4s3)nc-2cc(O)n1CCc1c[nH]c2ccccc12,9.2*,2
COc1cc(C2OC(c3cc(C4CC4)nc4ccccc34)=NN2C(C)=O)ccc1OC(C)=O (stereo not drawn),0.93,·
CCC1CN(C(=O)Nc2ccc(F)cc2)c2ccccc2S1 (stereo not drawn),2.1,·
SMILES,HIV TAR-Tat,CDC25B-CDK2 inh
COC(=O)C1=C(N)Oc2ccccc2C1C(C#N)C#N (stereo not drawn),·,19*
CCOc1ccc(Oc2nc(C)nc3sc(C)c(C)c23)cc1,7.5*,·
Nc1nc2c(s1)c(=O)[nH]c(=O)n2-c1ccccc1,1.2,0.38
Oc1ccc(Cl)cc1C=Nc1ccc2cn[nH]c2c1,·,9.1*
COc1ccc(OC)c(C2/C(=C(/O)c3ccc(C)cc3)C(=O)C(=O)N2c2cccnc2)c1 (stereo not drawn),0.4,6*
CC1CCC(NC(=O)C2CCN(S(=O)(=O)c3ccc4[nH]c(=O)ccc4c3)CC2)CC1 (stereo not drawn),2.8,·
Cc1nnc2sc(-c3ccc(CNS(=O)(=O)c4ccccc4)cc3)nn12,2.8,·
O=c1oc2ccccc2cc1S(=O)(=O)c1ccc(Br)cc1,·,-1.6
O=C(O)c1ccc([C@@H]2Nc3c(F)cccc3[C@@H]3C=CC[C@@H]32)cc1,9.4*,2.2
CNC(=O)c1cc(=O)n(CC(=O)Nc2sc3c(c2C(=O)OC)CCC3)c2ccccc12,8.3*,·
Nc1cccc(-c2nc(-c3cccc(Br)c3)co2)c1,0.11,·
C=CCc1ccccc1OCc1cc(=O)n2cc(C)sc2n1,1.3,-1.1
COc1cc(OC)c(Nc2nc3ccc(Cl)cc3n3cnnc23)cc1Cl,0.11,-0.16
Cc1ccc(C)n1-c1cc(C(=O)O)ccc1Cl,·,1.5
CSc1ccc(C2C(C#N)=C(N)OC3=C2CCc2ccccc23)cc1 (stereo not drawn),·,7.5*
NC(=O)c1nc(Nc2ccccc2)sc1NC(=O)c1cc(-c2ccco2)nc2ccccc12,20*,·
C=CCOc1c(Cl)cc(CNc2ccc3[nH]c(=O)[nH]c3c2)cc1OC,1.6,-0.61
COc1cc(C2C(N3C(=O)c4ccccc4C3=O)C(=O)N2c2cc(C)cc(C)c2)cc(OC)c1OC (stereo not drawn),·,-1.6
Oc1ccc(Cl)cc1Cc1cc(Cl)ccc1O,0.6,·
O=C(Oc1ccc(Br)cc1)c1cc(-c2cccs2)on1,2.6,-0.06
O=c1oc(Cc2ccccc2)nc2scc(-c3ccccc3)c12,0.84,0
CCC(C)Cn1c(C)c2c(=O)n(-c3nc4ccccc4s3)[nH]c2cc1=O (stereo not drawn),1.2,-1.5
Cc1cc(C)c2c(n1)nn1c(C)c(CCC(=O)Nc3ccc(Br)cc3F)c(C)nc21,1.4,1.8
CCSc1nc2c(c(=O)[nH]1)C(c1cccc(O)c1)CC(=O)N2 (stereo not drawn),0.62,-1.4
Cc1ccc(-n2cc3c(c2-c2ccc(Br)cc2)c(=O)n(C)c(=O)n3C)cc1,-0.23,-1.6
SMILES,HIV TAR-Tat,CDC25B-CDK2 inh
CC(O)c1nc2ccc(-c3ccc4nc(C(C)O)[nH]c4c3)cc2[nH]1 (stereo not drawn),-0.52,6.8*
O=C(NCc1ccc2c(c1)OCO2)c1ccc2nc3[nH]c4ccccc4c3nc2c1,1.7,·
N#CC1=C2SCN(c3ccc(Br)cc3)CN2C(=O)CC1c1ccccc1 (stereo not drawn),-5,6*
Oc1c(Cl)cc(Cl)cc1C=Nc1cccnc1,·,-0.54
Cc1ccc(C2CC(=O)N3CN(C(C)c4ccccc4)CSC3=C2C#N)cc1 (stereo not drawn),1.2,5*
COc1ccc(C2CC(=O)N3CN(CCC(C)C)CSC3=C2C#N)cc1OC (stereo not drawn),0.22,4.7*
CCc1ccc(N2CSC3=C(C#N)C(c4cccc(F)c4)CC(=O)N3C2)cc1 (stereo not drawn),0.58,5.2*
N#CC1=C2N=C(N)c3ccccc3N2C2=C(C(=O)CCC2)C1c1cccc(Br)c1 (stereo not drawn),-5.1,18*
COc1ccccc1C1CC(=O)N2C(=C1C#N)SCC2(O)c1ccccc1 (stereo not drawn),·,-7
O=c1cc(-c2ccc(O)cc2)oc2cc(O)cc(O)c12,3.4,0.12
O=C1c2ccccc2C(=O)c2c(NCCc3ccc(O)cc3)ccc(NCCc3ccc(O)cc3)c21,·,2.7
CC1(C)OC(=O)C(=CNc2ccc(F)c(Cl)c2)C(=O)O1,·,-1.6
CN(C(=O)Cc1noc2ccccc12)c1ccccc1F,0.99,-0.94
Cc1ccc(S(=O)(=O)Nc2cc(Cl)c(O)c3ncccc23)cc1,1.5,14*
NCC(O)c1ccc(O)c(O)c1 (stereo not drawn),·,5.4*
COc1c([N+](=O)[O-])cc(S(=O)(=O)N2CCOCC2)cc1[N+](=O)[O-],·,-0.72
N#Cc1nc(-c2ccc(S(=O)(=O)N3CCc4ccccc4C3)cc2)oc1N1CCc2ccccc2C1,-1.1,-1
CCCCN(CCCC)S(=O)(=O)c1ccc2c(c1)oc(=O)n2C,2.1,-0.71
Cc1ccc(NS(=O)(=O)c2cc3[nH]c4c(c3cc2C)C(=O)CCC4)cc1,-0.82,·
